Screens deposited in PubChem BioAssay by National Center for Advancing Translational Sciences (NCATS).
KDM5B inh – Primary screen for KDM5B Histone Demethylases FDH-coupled qHTS; Lysine-specific demethylase 5B (Homo sapiens), Q9UGL1; KDM5B demethylase, FDH-coupled NADH fluorescence (FDH is formaldehyde dehydrogenase); Potency, µM (doses to about 57.7 µM), hits mostly inhibitors; actives 2.6% (n = 220,000); active = well fitted inhibition curve with a large enough effect; note: 0% is about no effect; nearly all actives have a fitted effect of over 70% in size
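Measured: NADH fluorescence change, 30 min, RT. System: KDM5BΔAP 200 nM final, H3K4me3 peptide, α-KG, Fe(II), ascorbate, NAD⁺ plus FDH, pH 7.5 HEPES. Compounds: titrated, 10 min pre-incubation with enzyme.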
Starred values were filed as active, the others as inactive; i = inactive. Only a selection was taken, and hits are over-represented in it overall. Potency is the fitted concentration of half-maximal effect.

SMILES	KDM5B inh
C=CCNC(=O)N[C@H]1CO[C@H]2[C@@H]1OC[C@@H]2Nc1nccc(-c2ccccc2OC)n1	28µM*
CCN(CC)C(=S)SC(C(=O)NC(N)=O)C(C)C (stereo not drawn)	i
CCCOC1CCCN(C(=O)c2ccc3nc(-c4ccc(F)cc4)cn3c2)C1 (stereo not drawn)	28µM*
C=CCCC(CN1CCOCC1)Oc1ccc(Cn2ccnc2)cn1 (stereo not drawn)	i
O=C(Nc1cccc2cccnc12)NC1CCCCCC1	i
CCCN(CCC)c1ccc(NS(=O)(=O)c2ccc(C(C)=O)cc2)cc1C(=O)O	i
COc1ccc(CNC(=O)c2c(C)noc2-c2ccc(OC)cc2)cc1	i
CCOc1cc2c(cc1NC(=O)CCC(=O)c1ccc(C)cc1)OC(C)C2 (stereo not drawn)	i
COc1ccc2nc3n(c2c1)[C@@H](CNCc1ccc(S(C)(=O)=O)cc1)COC3	i
Nc1ccc(NS(=O)(=O)c2cccc(Cl)c2Cl)cc1[N+](=O)[O-]	i
CSc1ccc(CN(C)CC(=O)NC(=O)NCc2ccccc2)cc1	i
COc1ccc(-c2nc(-c3ccccc3)nc3c2CN(C(=O)C2CC2)CC3)cc1	i
CN(CC(=O)Nc1ccc(F)cc1)C(=O)c1ccc(-n2cccc2)cc1	i
NC(=O)c1ccc(NC(=O)Cn2ccc3cc(Cl)ccc32)cc1	i
Cc1cccc(NC(=O)C(C)(C)c2ccc(Cl)cc2)n1	i
Cc1cc(Nc2cccc(C)c2C)c2ccc(C)c(C)c2n1	i
CN(C)CCNCC1CCCCC1	i
NC(=O)Cc1c[nH]c2ncc(-c3ccc(F)cc3)cc12	35µM*
COc1ccccc1C(=O)NC1CCN(c2cc(C(F)(F)F)ncn2)CC1	i
Cc1ccc(-c2noc([C@@H]3Cc4nc[nH]c4CN3C(=O)COCC(=O)O)n2)cc1	i
CCNC(=O)NC(=O)CN(C)Cc1ccc(C2CC2C)o1 (stereo not drawn)	i
O=C(NC1CCc2nnc(C3CC3)n2CC1)c1cc(C2CC2)[nH]n1 (stereo not drawn)	i
COCCn1c(COc2ccc(C(C)(C)c3ccccc3)cc2)n[nH]c1=S	i
CCC(=O)Nc1c(-c2cc(=O)oc3ccc(Cl)cc23)oc2ccccc12	i
CCSc1ncc(-c2c(-c3ccccc3)ncn2CC[C@@H](C)CO)cn1	14µM*
SMILES	KDM5B inh
Cn1nccc1OCc1cn2c(=O)n(C)cc(-c3cccc(OCc4ccccc4)c3)c2n1	40µM*
CC(=O)Nc1ccc(CN2CCC3(CC2)CC(=O)c2ccc(Cl)cc2O3)cc1	i
CC(C)CCN1CCOc2cc(C(=O)NCc3ccccc3)ccc2C1	i
Fc1cccc(CN2CCNc3cc(Nc4ccccc4)ncc3C2)c1	i
CCn1c(-n2nc(C)cc2C)nc2c1c(=O)n(CCN1CCCCC1)c(=O)n2C	i
S=C(NCc1cccs1)NCC1CCCCC1	i
CC(C)c1ccc(CC(=O)N2CCCc3ncc(C(=O)Nc4cccc(C(F)(F)F)c4)cc32)cc1	25µM*
CSc1ccc(-c2nc3c([nH]2)CC(C)(C)CNC3=O)cc1	28µM*
Oc1ccccc1N1CCN(c2nc(-c3cccnc3)nc3ccccc23)CC1	i
Cc1ccc(C)c(C(=O)Nc2cccc(-c3nnc4n3CCCC4)c2)c1	i
Cn1cnc(S(=O)(=O)NCCc2noc(-c3ccccc3)n2)c1	i
CC(=O)N1CC(CO)C2(CCN(C(=O)c3cccc(C#N)c3)CC2)C1 (stereo not drawn)	i
O=C(Cc1cccc(F)c1)NCc1nnc2ccc(-c3ccc(Cl)cc3)nn12	25µM*
CCc1cccc(C)c1NS(=O)(=O)c1cccc(C(F)(F)F)c1	i
O=C(NCC1CC1)C1(CCO)CCN(Cc2ccccc2)C1 (stereo not drawn)	i
CCC(NC(=O)C1CCN(C(=O)c2cccc3ccccc23)CC1)c1ccc(Cl)cc1 (stereo not drawn)	i
Cc1cccc(N(C)C(=O)Cn2nc(-c3ccc(Br)cc3)ccc2=O)c1	i
COc1cccc(CN2CCCn3nc(C)c(-c4ccccc4[S+](C)(=O)[O-])c32)c1	i
CC(C)=CC1C(C(=O)Nc2cccc(OC(F)F)c2C)C1(C)C (stereo not drawn)	i
Cc1ccc(NC(=O)CCN2CCN(Cc3ccccc3)CC2)cc1Br	i
COc1ccc(NC(=O)Cc2c[nH]c3ncc(-c4ccccc4)cc23)cc1OC	i
O=C(CSc1nc2ccc(NC(=O)c3ccc(Br)cc3)cc2s1)NC1CC1	i
Cc1noc(C)c1CC(=O)N[C@@H]1CN(c2ccccn2)C[C@H]1CN(C)C	32µM*
CS(=O)(=O)c1ccc2nc(NC(=O)Cc3ccc(Cl)cc3)sc2c1	i
CCc1nnc(NC(=O)c2cc(=O)c3cc(C)cc(C)c3o2)s1	i
SMILES	KDM5B inh
CCOc1ccc(NC(=O)C2CCN(c3ccc(C#N)cn3)CC2)cc1	i
COc1cc(OC)cc(-c2onc(C)c2C(=O)NCc2ccccc2C)c1	i
CCNC(c1ccccc1)c1ccccc1	i
CCN(CC)C(=S)SCc1csc(C)n1	i
CC(C)c1ccc(C(=O)N2CCC(N3CC4CC(C3)[C@H]3CCCC(=O)N3C4)CC2)cc1 (stereo partly drawn)	i
Cc1cccc(NC(=S)NCCc2ccc(C(F)(F)F)cc2)c1	i
NC(=O)c1ccsc1NC(=O)COC(=O)c1ccc(Cl)cc1F	i
Cc1ccc(CNC(=O)CCCn2c(C)c3cnn(-c4ccccc4)c(=O)c3c2C)cc1	i
COc1ccc(N2CC(c3noc(-c4ccc(Cl)cc4)n3)CC2=O)cc1 (stereo not drawn)	i
O=C(O)CCn1ncc2cc(OC3CCN(C(=O)Oc4ccccc4Cl)CC3)ccc21	i
NC(=O)[C@H](CCC(=O)O)NC(=O)C1=C[C@@H](NC(=O)CC2(CC(=O)O)CCCC2)[C@@H](O)[C@H](O)C1	i
O=C(Cn1ccc2c(Cl)cccc21)Nc1ccc2[nH]ccc2c1	i
CCOc1ccc(-c2ccnc(N3CCNC(C)C3)n2)cc1C(=O)O (stereo not drawn)	28µM*
O=C(O)c1occc1-c1cccs1	i
C/C=C/C=C/C(=O)NCc1ccc(C(=O)NC)cc1	i
CN1C(=O)C(CC(=O)NCC2CCN(Cc3cccc(F)c3)CC2)=C2CCCCC21 (stereo not drawn)	i
Cc1ccc(-c2ccc3c(n2)CN(C)C(=O)CO3)cc1	i
Cc1nc2ccc(Cl)cc2cc1C(=O)NC(C)C	i
COC[C@@H]1CN(c2cnccn2)C[C@H]1C(=O)NCc1ccccc1F	20µM*
O=C(NCCN1CCCC1)c1nnn2cc(-c3ccccc3)[nH]c(=O)c12	2.5µM*
Cc1ccc(NC(=O)COC(=O)c2ccc3ccccc3n2)c(C)c1	i
CCc1noc2ncnc(N3CCCC(C(=O)NCCc4ccc(SC)cc4)C3)c12 (stereo not drawn)	i
COC[C@@H]1CCCN1Cc1cc2ccc(C)cc2nc1-c1ccc(OC)cc1	22µM*
